{"source": "PubChem BioAssay (Tox21)", "note": "Inconclusive results are not listed. Activity calls are given as the source filed them. Calls come from the whole dose curve; as a rule, active = well fitted activation curve with a large enough effect in the signal ratio in the repeat runs (not every such curve was filed as active); inconclusive = weak or mixed curves, or effect the other way; inactive = flat fitted curve, though single readings scatter; the % refers to the signal ratio. % is set by controls: 0 for no effect and ±100 for the full control effect; potency is the fitted concentration of half-maximal effect."}
{"molecular_target": "Bile acid receptor (Homo sapiens) (UniProt Q96RI1)", "sequence (Q96RI1 whole entry, looked up)": "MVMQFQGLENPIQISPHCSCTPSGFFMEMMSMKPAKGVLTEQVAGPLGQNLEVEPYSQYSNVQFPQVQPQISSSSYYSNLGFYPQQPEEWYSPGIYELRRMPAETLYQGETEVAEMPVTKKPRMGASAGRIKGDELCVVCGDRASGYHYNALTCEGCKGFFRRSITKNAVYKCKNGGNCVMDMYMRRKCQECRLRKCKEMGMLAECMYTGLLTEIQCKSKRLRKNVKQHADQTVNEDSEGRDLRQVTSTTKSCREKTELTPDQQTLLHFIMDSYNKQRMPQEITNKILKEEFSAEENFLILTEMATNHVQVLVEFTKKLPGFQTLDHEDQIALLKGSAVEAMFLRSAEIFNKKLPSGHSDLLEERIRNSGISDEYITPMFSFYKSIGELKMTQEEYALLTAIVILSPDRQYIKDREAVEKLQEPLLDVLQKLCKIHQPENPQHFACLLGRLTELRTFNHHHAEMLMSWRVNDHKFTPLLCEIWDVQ", "assay": "qHTS assay to identify small molecule agonists of the farnesoid-X-receptor (FXR) signaling pathway (AID 743220)", "conditions": "HEK293T FXR-UAS-bla, beta-lactamase FRET ratio, 16 h; series mostly up to 62.6 µM; activation: at the top concentration", "excerpt": "National Center for Advancing Translational Sciences [NCATS]\nNIH Chemical Genomics Center [NCGC]\nU.S. Environmental Protection Agency [EPA]\nNational Institutes of Environmental Health Sciences [NIEHS]\nNational Toxicology Program [NTP]\nU.S. Food and Drug Administration [FDA]\nThe farnesoid-X-receptor (FXR), a nuclear hormone receptor, is highly expressed in liver, intestine, kidney and adrenal cortex. Natural ligands of FXR are the bile acids (Cholic acid, Chenodeoxy cholic acid etc). FXR is an important regulator of diverse metabolic pathways, including the bile acid homeostasis, lipid and glucose metabolisms. FXR regulates the expression of target genes by binding either as a monomer or as a heterodimer with the retinoid X receptor (RXR). Numerous studies have reported that FXR exerts protective function during cholestasis, diabetes, liver regeneration, and cancer. To identify compounds that activate FXR signaling, GeneBLAzer FXR-UAS-bla HEK 293T cell line (Invitrogen, Carlsbad, CA) containing a beta-lactamase reporter gene under the control of a UAS response element was used to screen the Tox21 10K compound library.\nTox21 Assay Protocol Summary:\nFXR-bla cells were dispensed at 5000 cells/5uL/well in 1536-well black wall/clear bottom plates using a Multidrop Combi (Thermo Fisher Scientific, Waltham, MA) dispenser. After the assay plates were incubated at 37C and 5% CO2 for 5 h, 23 nL of compounds dissolved in DMSO, positive controls or DMSO only was transferred to the assay plate by a Pintool station (Kalypsys, San Diego, CA). The assay plates were incubated at 37C for 16 h. After 1 uL of LiveBLAzerTM B/G FRET substrate was added using a Bioraptr Flying Reagent Dispenser (FRD) workstation (Beckman Coulter, Indianapolis, IN), the plates were incubated at room temperature for 2 h, and fluorescence intensity was measured by an Envision plate reader (PerkinElmer, Shelton, CT)."}
{"smiles": "CCCOc1ccc(S(=O)(=O)N2CCN(CC)CC2)cc1-c1nc2c(CC)n(Cc3ccccn3)nc2c(=O)[nH]1", "activation": "0.698% (inactive)"}
{"smiles": "COCCOC(=O)C1=C(C)NC(C)=C(C(=O)OC/C=C/c2ccccc2)C1c1cccc([N+](=O)[O-])c1", "note": "(stereo not given)", "Potency": "9.44 µM (active)"}
{"smiles": "CNC(=S)NC", "activation": "-5.86% (inactive)"}
{"smiles": "C=CC(C)(C)CC(=O)OC", "activation": "2.07% [at 81.1 µM] (inactive)"}
{"smiles": "CC(C)CCCC(=O)O", "activation": "0.246% (inactive)"}
{"smiles": "CO/N=C1\\CN(c2nc3c(cc2F)c(=O)c(C(=O)O)cn3C2CC2)CC1CN", "note": "(stereo not given)", "activation": "4.14% (inactive)"}
{"smiles": "Cc1cc2nc3ccc(=[N+](C)C)cc-3sc2cc1N", "activation": "8.56% (inactive)"}
{"smiles": "CCC(=O)OC/C=C/c1ccccc1", "activation": "-0.334% (inactive)"}
{"smiles": "COc1ccc([C@@H]2Sc3ccccc3NC(=O)[C@@H]2O)cc1", "activation": "0.669% (inactive)"}
{"smiles": "CCOC(=O)c1ccccc1C", "activation": "0.299% (inactive)"}
{"smiles": "CN(C(=O)C(Cl)Cl)c1ccc(OC(=O)c2ccco2)cc1", "activation": "-0.119% (inactive)"}
{"smiles": "Cc1ccccc1N1C(=O)c2cc(S(N)(=O)=O)c(Cl)cc2NC1C", "note": "(stereo not given)", "activation": "-4.51% (inactive)"}
{"smiles": "COCCOC", "activation": "-0.478% (inactive)"}
{"smiles": "CCOC(=O)C(C)Oc1ccc(Oc2nc3ccc(Cl)cc3o2)cc1", "note": "(stereo not given)", "activation": "3.17% (inactive)"}
{"smiles": "O=C(O)c1cccc(O)c1", "activation": "3.45% [at 81.1 µM] (inactive)"}
{"smiles": "CC(C)(CCl)c1ccccc1", "activation": "-4.31% (inactive)"}
{"smiles": "CC1=C(C=O)C(C)(C)CCC1", "activation": "-4.52% (inactive)"}
{"smiles": "Nc1ccc(S(=O)(=O)O)cc1", "activation": "0.421% [at 81.1 µM] (inactive)"}
{"smiles": "CC(COc1ccc(C(C)(C)C)cc1)OS(=O)OCCCl", "note": "(stereo not given)", "activation": "-0.494% [at 81.1 µM] (inactive)"}
{"smiles": "CCc1c2c(nc3ccc(OC(=O)N4CCC(N5CCCCC5)CC4)cc13)-c1cc3c(c(=O)n1C2)COC(=O)[C@]3(O)CC", "activation": "0.147% (inactive)"}
{"smiles": "CO[C@H]1C=CO[C@@]2(C)Oc3c(C)c(O)c4c(O)c(c5c(c4c3C2=O)=NC2(CCN(CC(C)C)CC2)N=5)NC(=O)/C(C)=C\\C=C/[C@H](C)[C@H](O)[C@@H](C)[C@@H](O)[C@@H](C)[C@H](OC(C)=O)[C@@H]1C", "activation": "-4.06% (inactive)"}
{"smiles": "CCC(C(=O)OCCOCCN(CC)CC)c1ccccc1", "note": "(stereo not given)", "activation": "2.02% (inactive)"}
{"smiles": "Nc1nc(Cl)nc2c1ncn2[C@@H]1O[C@H](CO)[C@@H](O)[C@@H]1F", "activation": "-1.54% (inactive)"}
{"smiles": "C/C=C/C=C/CCCCCCCO", "activation": "-0.0427% (inactive)"}
{"smiles": "O=C(CS)OCCOC(=O)CS", "activation": "-1.04% (inactive)"}
{"smiles": "CCCCC/C(=C\\c1ccccc1)CO", "activation": "-1.49% [at 81.1 µM] (inactive)"}
{"smiles": "Nc1ccc(C(=O)OCCCOC(=O)c2ccc(N)cc2)cc1", "activation": "-5.09% (inactive)"}
{"smiles": "C=CCNc1nc(NCC=C)nc(N2CCN(C(c3ccc(F)cc3)c3ccc(F)cc3)CC2)n1", "activation": "5.89% (inactive)"}
{"smiles": "CCCCCCCCCCCC[N+](C)(C)CC(=O)[O-]", "activation": "0.0973% (inactive)"}
{"smiles": "CN(C)CCOC1=Cc2ccccc2Sc2ccc(Cl)cc21", "activation": "-0.603% (inactive)"}
{"smiles": "NC(=O)N(O)[C@@H]1COc2cc(OCc3ccccc3)ccc21", "activation": "-0.883% (inactive)"}
{"smiles": "O=C(Nc1ccc([N+](=O)[O-])cc1)Nc1ccc([N+](=O)[O-])cc1", "activation": "-4.09% (inactive)"}
{"smiles": "CC[C@H](NC(=O)c1cc(F)ccc1NS(=O)(=O)c1cccc2cccnc12)c1ccccc1", "activation": "1.1% (inactive)"}
{"smiles": "c1ccc(COCc2ccccc2)cc1", "activation": "-0.816% [at 81.1 µM] (inactive)"}
{"smiles": "CC(C)OCC1CO1", "note": "(stereo not given)", "activation": "-3.29% (inactive)"}
{"smiles": "O=C(O)c1snc(Cl)c1Cl", "activation": "0.0667% (inactive)"}
{"smiles": "CC(C)(C)C(=O)C(Oc1ccc(Cl)cc1)n1ccnc1", "note": "(stereo not given)", "activation": "4.42% (inactive)"}
{"smiles": "NC(=O)Nc1ccc(Cl)c(Cl)c1", "activation": "-3.76% (inactive)"}
{"smiles": "NCC1CCCC(CN)C1", "note": "(stereo not given)", "activation": "-4.12% (inactive)"}
{"smiles": "CO[Si](C)(OC)OC", "activation": "2.26% (inactive)"}
